# Screening data deposited in PubChem BioAssay by National Center for Advancing Translational Sciences (NCATS).
# HCMV antiviral – human cytomegalovirus inhibition. 410,000 compounds, 4.5% hits. activity change, negative = inhibition, % at 57.5 µM. HFF cells, HCMV-luciferase reporter, 72 h; active compounds read low; in the data active means activity change below about -60%; inconclusive means no clear call, values can overlap the other calls; inactive means above about -39%
#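 Screen run at 2 compound doses on HFFs infected with reporter HCMV, MOI 1 PFU/cell. Luciferase activity from cell lysates at 72 h post infection gave inhibition relative to buffer-only and Salinomycin wells.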
# VACV Venus inh – inhibitors of vaccinia virus (Venus reporter). Vaccinia virus Venus reporter expression, fluorescence. Potency, µM (top dose mostly 36.5 µM), for the others: at the top dose activity change, negative = inhibition, usual class: inhibitors. 330,000 compounds, 0.46% hits. AID 720580; calls by dose curve; tested in A549 cells; further: potency means the concentration at half of the fitted maximal effect; nearly all actives have a fitted effect of over 30% in size
# LmPK inhibitor – LmPK (Leishmania mexicana) enzyme inhibition. Q27686. purified LmPK, Kinase-Glo ATP luminescence, 1 h. Potency, µM (doses to about 57.5 µM), for the others: at the highest dose activity change, negative = inhibition, actives largely listed as inhibitors. 290,000 compounds, 0.37% hits. AID 1721; further: potency means the concentration at half of the fitted maximal effect
# Target sequence (Q27686 whole entry, looked up): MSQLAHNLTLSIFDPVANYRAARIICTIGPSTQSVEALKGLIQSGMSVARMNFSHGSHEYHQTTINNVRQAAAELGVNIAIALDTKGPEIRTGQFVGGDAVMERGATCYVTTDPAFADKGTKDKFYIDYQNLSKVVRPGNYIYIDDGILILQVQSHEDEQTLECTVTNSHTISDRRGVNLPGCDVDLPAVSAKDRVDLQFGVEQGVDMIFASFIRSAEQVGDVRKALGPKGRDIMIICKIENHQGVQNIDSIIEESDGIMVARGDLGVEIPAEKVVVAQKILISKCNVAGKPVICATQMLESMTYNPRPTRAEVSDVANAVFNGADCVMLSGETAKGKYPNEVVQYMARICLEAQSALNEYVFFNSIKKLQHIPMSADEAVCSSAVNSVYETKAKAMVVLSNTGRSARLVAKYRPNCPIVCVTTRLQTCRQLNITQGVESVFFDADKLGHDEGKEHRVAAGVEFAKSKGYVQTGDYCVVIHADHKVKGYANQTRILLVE
#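 Purified LmPK (0.1 nM) converted ADP (0.1 mM) to ATP with PEP (0.5 mM) in imidazole buffer pH 7.2 with KCl and MgCl2, 1 h at room temperature. ATP was read by Kinase-Glo luminescence; data normalized to uninhibited and no-enzyme controls.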
# TbPYK inhibitor – T. brucei pyruvate kinase inhibition. TbPYK enzyme, Kinase-Glo Plus ATP luminescence, 45 min. 410,000 compounds, 0.12% hits. Potency, µM (doses to about 76.8 µM), for the others: top-dose activity, negative = inhibition, actives largely listed as inhibitors; further: potency means the concentration at half of the fitted maximal effect; nearly all actives have a fitted effect of over 50% in size
#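 Glycolytic pyruvate kinase of T. brucei was incubated with substrate, test compound and 130 uM ADP for 45 minutes at room temperature. Luminescent Kinase-Glo Plus signal was measured after 10 minutes.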
# VACV mCherry inh – vaccinia inhibition (mCherry reporter); Vaccinia virus mCherry reporter infection, fluorescence; Potency, µM (titrated, usually from 36.5 µM), without a hit: at the top dose activity change, negative = inhibition, actives largely listed as inhibitors; 310,000 compounds, 0.63% hits; calls by dose curve; tested in A549 cells; further: potency means the concentration at half of the fitted maximal effect; nearly all actives have a fitted effect of over 35% in size
# * = called active by the depositor; i = inactive; ? = inconclusive; · = not tested or not shown; ! = not confirmed by another sample; [ ] = another dose, or the depositor's remark. Most compounds without a hit are left out; they make up all but 5% or so of the library. Unless noted, the call rests on the fitted dose curve; in most records, active means well fitted curve in the direction sought with a large enough effect; inconclusive means small, poorly fitted or top-dose-only effect, or another doubt; inactive means no such curve, though single readings can be large; an effect the other way counts as inactive or inconclusive. On the % scale 0 is the no-effect control and ±100 the full control effect.
SMILES,HCMV antiviral,VACV Venus inh,LmPK inhibitor,TbPYK inhibitor,VACV mCherry inh
COc1ccc(CSC2=CS(=O)(=O)c3ccccc3N2)cc1,-62*,-26%,3%,2%,-34%
Cc1cc(O)c(-c2cc(C(=O)Nc3ccc(S(=O)(=O)N4CCOCC4)cc3)[nH]n2)cc1C,?,·,2%,-8%,·
Cc1ccc(Cl)cc1Nc1nc(-c2sc(NC(=O)c3ccco3)nc2C)cs1,?,?,-5%,-7%,?
CCOC(=O)N1CCC(NC(=O)CSCc2nc(-c3cccc(OC)c3)oc2C)CC1,-93*,·,-1%,-7%,·
COC(=O)c1cc(=O)nc(NN=C2c3ccccc3-c3ccccc32)s1,-66*,-12%,·,-4%,-13%
CC(Oc1ccc(Br)cc1)c1nc2c3ccccc3nc(=S)n2[nH]1 (stereo not given),-29,-23%,3%,-15%,-5%
Cc1cc(Nc2cnc3ccccc3n2)n(-c2ccccc2)n1,38,-21%,-1%,1%,?
CCCNC(=O)C1(C)CCCN(C(=O)c2sccc2C)C1 (stereo not given),?,1%,·,-11%,i
CCc1ccc(NC(=O)c2cnn(-c3ccccc3)c2C2CCNCC2)cc1,?,·,1%[11.5 µM],-3%,·
CCCOC(=O)/C(C)=N\NC(=O)c1ccco1,10,-9%,-3%,-7%,i
O=C(C=Cc1ccccc1)NCCNC(=O)C=Cc1ccccc1,-69*,3%,·,-7%,-11%
Cc1ccc(-c2nnc(N3CCCCCC3)c3ccccc23)cc1,?,-19%,4%,-5%,-13%
Cc1cc(C)c2nc(NNC(=O)c3ccc(S(=O)(=O)N4CC(C)CC(C)C4)cc3)sc2c1 (stereo not given),-98*,?,0%,?,?
COc1cc2c(cc1NC(=O)c1ccccc1-c1ccccc1C(=O)O)-c1ccccc1C2,39,-18%,·,-5%,i
C#CCOCCOCCOCCNc1nc(N2CCN(C(=O)CCCCCCCCCCNC(=O)[C@@H](CCSC)n3cc(CCO)nn3)CC2)nc(N2CCN(C(=O)CCCCCCCCCCNC(=O)[C@@H]([C@H](C)O)n3cc(C)nn3)CC2)n1,-72*,?,·,-6%,-1%
COc1ccc(OC)c(NC(=O)CSc2nncc3ccc(OC)c(OC)c23)c1,29,-2%,0%,-3%,-13%
CCN(CC)CCN(C(=O)c1cc2c(ccc3ccccc32)oc1=O)c1nc2cc3c(cc2s1)OCCO3,-98*,?,5%,-2%,10µM*
CC(=O)N1CCN(C(=O)c2cccc(S(=O)(=O)Nc3c(C)n(C)n(-c4ccccc4)c3=O)c2)CC1,?,-7%,·,6%,i
O=C(Nc1ccc(C(F)(F)F)cc1)c1cnc(N2CCN(c3ccccn3)CC2)c2ccccc12,37,5%,2%,5%,4%
O=C(CCc1ccccc1)NC1CCS(=O)(=O)C1 (stereo not given),8,-11%,·,0%,-17%
O=C(Nc1ccc(N2CCN(Cc3ccccc3)CC2)cc1)c1cccnc1,-61*,-14%,2%,-3%,·
COc1cc2c(cc1NC(=O)C(Cl)Cl)-c1ccc(NC(=O)C(Cl)Cl)cc1C2,-68*,10µM*,·,-9%,13µM*
Cc1ccc(Cl)cc1-n1ncc2c(N3CCCCCC3)ncnc21,-35,-20%,·,2%,?
COC(=O)c1ccc(NC(=O)CSc2nnc(-c3ccccc3)n2C)cc1,21,-14%,-2%,-4%,-24%
CCOc1ccc(CNC(=O)c2cc3oc4ccccc4c3n2C)cc1,-83*,7%,6%,3%,10µM*!
SMILES,HCMV antiviral,VACV Venus inh,LmPK inhibitor,TbPYK inhibitor,VACV mCherry inh
Oc1ccc(Cl)cc1Cc1ccccc1,0,·,·,0%,·
CC1CCc2c(sc3ncnc(N4CCOCC4)c23)C1 (stereo not given),-65*,·,-12%,-14%,·
COc1ccc(S(=O)(=O)N(CC(=O)NCC2CCCO2)Cc2ccccc2)cc1 (stereo not given),-25,-13%,-2%,0%,-4%
CCN(CC)c1ccc(/C=N/NC(=O)c2c[nH]c3ccccc23)cc1,-67*,?,-2%,-12%,?
Cc1cccc(C(=O)Nc2ccc3c(c2)ncn3C)c1,-13,-12%,-6%,7%,-22%
CC[n+]1c(-c2ccccc2)c2cc(N)ccc2c2ccc(N)cc21,-100*,258%,·,-5%,81%
O=C(NC1CC2CCCC(C1)N2C(=O)Nc1cccc(F)c1)C1CC1 (stereo not given),-32,-13%,0%,-4%,1%
COC(=O)c1cccnc1-n1c(=O)c2cccnc2n(Cc2ccc(Cl)cc2)c1=O,11,·,6%,-24%,·
O=C(/C=C/[C@H]1O[C@@H](n2ccc(=O)[nH]c2=O)[C@H](O)[C@@H]1O)NCCc1c[nH]c2ccccc12,-4,1%,·,0%,5%
